Test results as given in PubChem BioAssay (NCATS).
Results filed as inconclusive are left out. A number with no mark means an inactive call. Calls follow the shape of the dose curve; as a rule, active = well fitted inhibition curve with a large enough effect; inconclusive = small, poorly fitted or top-dose-only effect; inactive = flat fitted curve, though single readings scatter.

System: CP211
Experiment: qHTS profiling for inhibitors of Plasmodium falciparum proliferation (AID 504749);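 also: 0% = DMSO vehicle and full inhibition = artemisinin control; nearly all actives have a fitted effect of over 60% in size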
Details: P. falciparum in erythrocytes, SYBR Green DNA, 72 h; series mostly up to 28.7 µM; activity, negative = inhibition: at the top concentration
Outline: (§1)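 P. falciparum-infected erythrocytes (0.3% parasitemia, 2.5% hematocrit final) were exposed to compounds for 72 h at 37 C in 5% CO2, then lysed with SYBR Green buffer overnight at room temperature; parasite DNA fluorescence was normalized to artemisinin and DMSO controls.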

Compared with `CC(C)[C@@H](N)C(=O)O`, `N[C@H](CC(=O)O)C(=O)O` is higher in “activity, negative = inhibition” value: -2.25% for the first, 6.31% for the second.

First: C[C@H]1O[C@@H](O[C@H]2[C@@H](O)C[C@H](O[C@H]3[C@@H](O)C[C@H](O[C@H]4CC[C@@]5(C)[C@H](CC[C@@H]6[C@@H]5C[C@@H](O)[C@]5(C)[C@@H](C7=CC(=O)OC7)CC[C@]65O)C4)O[C@@H]3C)O[C@@H]2C)C[C@H](O)[C@@H]1O
Second: CC(C)CCC[C@@H](C)[C@H]1CC[C@H]2[C@@H]3CC=C4C[C@@H](O)CC[C@]4(C)[C@H]3CC[C@]12C
The “activity, negative = inhibition” value of the first is lower: -2.65% for the first, 12.1% for the second.

Compared with `CC(=O)NCCCS(=O)(=O)O`, `CCOC(=O)[C@@H](N)CS` is lower in “activity, negative = inhibition” value: 1.43% for the first, -1.12% for the second.

Compared with `C=Cc1ccc(S(=O)(=O)O)cc1`, `CCCc1ccc(C(=O)O)cc1` is lower in “activity, negative = inhibition” value: 1.96% for the first, -1.96% for the second.

Going from `CO` to `O=P(O)(O)O`, the “activity, negative = inhibition” value falls from 3.78% to 0.494%.

First: O=C1[O][Bi][O]c2ccccc21
Second: O=C1c2ccccc2C(=O)C1c1ccc(F)cc1
The “activity, negative = inhibition” value of the first is higher: 7.65% for the first, -1.52% for the second.

First: O=P(O)(O)CP(=O)(O)O
Second: O=C(O)[C@H]1C(=CCO)O[C@H]2CC(=O)N12
The “activity, negative = inhibition” value of the first is lower: -4.59% for the first, 1.58% for the second.

First: CCOc1ccc(NC(=S)Nc2ccc(OCC)cc2)cc1
Second: CC(=O)Nc1ccc(OC(=O)c2ccccc2O)cc1
The “activity, negative = inhibition” value of the first is lower: -8.15% for the first, -0.872% for the second.

First: O=C(O)c1ccc(NC(=O)[C@H](Cc2ccc(O)cc2)NC(=O)c2ccccc2)cc1
Second: O=C(NNCNNC(=O)c1ccncc1)c1ccncc1
The “activity, negative = inhibition” value of the first is lower: 2.46% for the first, 7.67% for the second.

Compared with `COc1cc2c(cc1OC)[C@@H](Cc1cc(OC)c(OC)c(OC)c1)[N+](C)(CCCOC(=O)CC/C=C/CCC(=O)OCCC[N+]1(C)CCc3cc(OC)c(OC)cc3[C@H]1Cc1cc(OC)c(OC)c(OC)c1)CC2` (stereo partly drawn), `O=C(O)CCC/C=C\C[C@@H]1[C@@H](/C=C/[C@@H](O)COc2cccc(C(F)(F)F)c2)[C@H](O)C[C@@H]1O` is higher in “activity, negative = inhibition” value: -5.9% for the first, -1.31% for the second.

First: F[Si-2](F)(F)(F)(F)F
Second: CO/N=C(/C(=O)N[C@@H]1C(=O)N2C(C(=O)O)=C(COC(N)=O)CS[C@H]12)c1ccco1
The “activity, negative = inhibition” value of the first is higher: -4.88% for the first, -9.78% for the second.

Compared with `Cc1c(Cl)cccc1Nc1ncccc1C(=O)O`, `CN(Cc1ccccc1)Cc1ccccc1` is higher in “activity, negative = inhibition” value: -1.22% for the first, 1.2% for the second.

Compared with `CCCCCCCCCCCC(=O)OCC(O)CO` (stereo not drawn), `CC/C=C\C/C=C\C/C=C\CCCCCCCC(=O)O` is lower in “activity, negative = inhibition” value: 5.52% for the first, 0.295% for the second.

First: CC1=CC(=O)NS(=O)(=O)O1
Second: COC(=O)C(CN)c1c[nH]c2ccc(OC)cc12 (stereo not drawn)
The “activity, negative = inhibition” value of the first is higher: 4.11% for the first, 2.01% for the second.

Going from `CCCCCCOC(=O)c1cccnc1` to `CC1CCCCN1CCCOC(=O)c1ccccc1` (stereo not drawn), the “activity, negative = inhibition” value rises from -0.0716% to 0.0141%.

First: CCN(CC)CCOc1ccccc1OC
Second: CN(C)c1ccc(C(=C2C=CC(=[N+](C)C)C=C2)c2c(O)c(S(=O)(=O)[O-])cc3cc(S(=O)(=O)O)ccc23)cc1
The “activity, negative = inhibition” value of the first is higher: 0.236% for the first, -9.21% for the second.

Going from `ClC(Cl)Cl` to `CC(C)(CO)[C@@H](O)C(=O)NCCC(=O)NCCSSCCNC(=O)CCNC(=O)[C@H](O)C(C)(C)CO`, the “activity, negative = inhibition” value rises from -2.61% to 2.12%.

Going from `Nc1ncnc2c1ncn2[C@H]1CC[C@@H](CO)O1` to `CCCCCCCCCCCCCCCCCCCCCC(=O)Nc1ccn([C@@H]2O[C@H](CO)[C@@H](O)[C@@H]2O)c(=O)n1`, the “activity, negative = inhibition” value falls from 0.224% to -13.1%.

In the case of `C=CC(=O)O`, the “activity, negative = inhibition” value is reported as 0.835%.

Compared with `CN1C(=O)OC(C)(C)C1=O`, `CC(=O)[C@H]1CC[C@H]2[C@@H]3C=CC4=CC(=O)CC[C@@]4(C)[C@H]3CC[C@]12C` is lower in “activity, negative = inhibition” value: 0.531% [at 12.8 µM] for the first, -7.83% [at 12.8 µM] for the second.

System: CP215
Experiment: as above
Details: P. falciparum in erythrocytes, SYBR Green DNA, 72 h; series mostly up to 28.7 µM; activity, negative = inhibition: at the top concentration
Outline: as §1

First: CC(C)[C@@H](N)C(=O)O
Second: N[C@H](CC(=O)O)C(=O)O
The “activity, negative = inhibition” value of the first is lower: 3.3% for the first, 6.55% for the second.

Going from `C[C@H]1O[C@@H](O[C@H]2[C@@H](O)C[C@H](O[C@H]3[C@@H](O)C[C@H](O[C@H]4CC[C@@]5(C)[C@H](CC[C@@H]6[C@@H]5C[C@@H](O)[C@]5(C)[C@@H](C7=CC(=O)OC7)CC[C@]65O)C4)O[C@@H]3C)O[C@@H]2C)C[C@H](O)[C@@H]1O` to `CC(C)CCC[C@@H](C)[C@H]1CC[C@H]2[C@@H]3CC=C4C[C@@H](O)CC[C@]4(C)[C@H]3CC[C@]12C`, the “activity, negative = inhibition” value rises from 4.21% to 12.7%.

Going from `CC(=O)NCCCS(=O)(=O)O` to `CCOC(=O)[C@@H](N)CS`, the “activity, negative = inhibition” value falls from -3.01% to -5.42%.

Compared with `C=Cc1ccc(S(=O)(=O)O)cc1`, `CCCc1ccc(C(=O)O)cc1` is higher in “activity, negative = inhibition” value: -7.26% for the first, 5.74% for the second.

Compared with `CO`, `O=P(O)(O)O` is higher in “activity, negative = inhibition” value: -23% for the first, 7.49% for the second.

First: O=C1[O][Bi][O]c2ccccc21
Second: O=C1c2ccccc2C(=O)C1c1ccc(F)cc1
The “activity, negative = inhibition” value of the first is higher: 3.13% for the first, 1.32% for the second.

Going from `O=P(O)(O)CP(=O)(O)O` to `O=C(O)[C@H]1C(=CCO)O[C@H]2CC(=O)N12`, the “activity, negative = inhibition” value falls from 3.21% to 0.258%.

Compared with `CCOc1ccc(NC(=S)Nc2ccc(OCC)cc2)cc1`, `CC(=O)Nc1ccc(OC(=O)c2ccccc2O)cc1` is lower in “activity, negative = inhibition” value: 8.21% for the first, 0.0055% for the second.

Going from `O=C(O)c1ccc(NC(=O)[C@H](Cc2ccc(O)cc2)NC(=O)c2ccccc2)cc1` to `O=C(NNCNNC(=O)c1ccncc1)c1ccncc1`, the “activity, negative = inhibition” value falls from 10.7% to 8.57%.

Going from `COc1cc2c(cc1OC)[C@@H](Cc1cc(OC)c(OC)c(OC)c1)[N+](C)(CCCOC(=O)CC/C=C/CCC(=O)OCCC[N+]1(C)CCc3cc(OC)c(OC)cc3[C@H]1Cc1cc(OC)c(OC)c(OC)c1)CC2` (stereo partly drawn) to `O=C(O)CCC/C=C\C[C@@H]1[C@@H](/C=C/[C@@H](O)COc2cccc(C(F)(F)F)c2)[C@H](O)C[C@@H]1O`, the “activity, negative = inhibition” value falls from -0.619% to -14.1%.

First: F[Si-2](F)(F)(F)(F)F
Second: CO/N=C(/C(=O)N[C@@H]1C(=O)N2C(C(=O)O)=C(COC(N)=O)CS[C@H]12)c1ccco1
The “activity, negative = inhibition” value of the first is higher: 9.67% for the first, 2.08% for the second.

Going from `Cc1c(Cl)cccc1Nc1ncccc1C(=O)O` to `CN(Cc1ccccc1)Cc1ccccc1`, the “activity, negative = inhibition” value falls from 2.57% to -12.9%.

Going from `CCCCCCCCCCCC(=O)OCC(O)CO` (stereo not drawn) to `CC/C=C\C/C=C\C/C=C\CCCCCCCC(=O)O`, the “activity, negative = inhibition” value falls from 0.77% to -14.9%.

First: CC1=CC(=O)NS(=O)(=O)O1
Second: COC(=O)C(CN)c1c[nH]c2ccc(OC)cc12 (stereo not drawn)
The “activity, negative = inhibition” value of the first is lower: -8.08% for the first, -3.16% for the second.

Going from `CCCCCCOC(=O)c1cccnc1` to `CC1CCCCN1CCCOC(=O)c1ccccc1` (stereo not drawn), the “activity, negative = inhibition” value rises from -2.85% to -2.19%.

Compared with `CCN(CC)CCOc1ccccc1OC`, `CN(C)c1ccc(C(=C2C=CC(=[N+](C)C)C=C2)c2c(O)c(S(=O)(=O)[O-])cc3cc(S(=O)(=O)O)ccc23)cc1` is higher in “activity, negative = inhibition” value: -9.66% for the first, 1.62% for the second.

First: ClC(Cl)Cl
Second: CC(C)(CO)[C@@H](O)C(=O)NCCC(=O)NCCSSCCNC(=O)CCNC(=O)[C@H](O)C(C)(C)CO
The “activity, negative = inhibition” value of the first is higher: 5.76% for the first, 0.322% for the second.

Compared with `Nc1ncnc2c1ncn2[C@H]1CC[C@@H](CO)O1`, `CCCCCCCCCCCCCCCCCCCCCC(=O)Nc1ccn([C@@H]2O[C@H](CO)[C@@H](O)[C@@H]2O)c(=O)n1` is higher in “activity, negative = inhibition” value: 0.782% for the first, 1.37% for the second.

With `C=CC(=O)O` the “activity, negative = inhibition” value was 5.41%.

Compared with `CN1C(=O)OC(C)(C)C1=O`, `CC(=O)[C@H]1CC[C@H]2[C@@H]3C=CC4=CC(=O)CC[C@@]4(C)[C@H]3CC[C@]12C` is higher in “activity, negative = inhibition” value: 1.79% [at 12.8 µM] for the first, 9.98% [at 12.8 µM] for the second.
